{"source": "PubChem BioAssay AID604", "about": "(The Scripps Research Institute Molecular Screening Center, 2007)", "note": "Screen size: about 60,000 compounds; about 210 (0.35%) were called active.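 How the source made its calls: active means inhibition above the screen-wide mean inhibition plus 3 SD (cut at about 18% in these data); inactive means the rest.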 For the sample, actives were picked, then their nearest neighbours and some compounds at random.", "data": [{"target": "Rho-associated protein kinase 2 (Homo sapiens) (UniProt O75116)", "sequence (O75116 whole entry, looked up)": "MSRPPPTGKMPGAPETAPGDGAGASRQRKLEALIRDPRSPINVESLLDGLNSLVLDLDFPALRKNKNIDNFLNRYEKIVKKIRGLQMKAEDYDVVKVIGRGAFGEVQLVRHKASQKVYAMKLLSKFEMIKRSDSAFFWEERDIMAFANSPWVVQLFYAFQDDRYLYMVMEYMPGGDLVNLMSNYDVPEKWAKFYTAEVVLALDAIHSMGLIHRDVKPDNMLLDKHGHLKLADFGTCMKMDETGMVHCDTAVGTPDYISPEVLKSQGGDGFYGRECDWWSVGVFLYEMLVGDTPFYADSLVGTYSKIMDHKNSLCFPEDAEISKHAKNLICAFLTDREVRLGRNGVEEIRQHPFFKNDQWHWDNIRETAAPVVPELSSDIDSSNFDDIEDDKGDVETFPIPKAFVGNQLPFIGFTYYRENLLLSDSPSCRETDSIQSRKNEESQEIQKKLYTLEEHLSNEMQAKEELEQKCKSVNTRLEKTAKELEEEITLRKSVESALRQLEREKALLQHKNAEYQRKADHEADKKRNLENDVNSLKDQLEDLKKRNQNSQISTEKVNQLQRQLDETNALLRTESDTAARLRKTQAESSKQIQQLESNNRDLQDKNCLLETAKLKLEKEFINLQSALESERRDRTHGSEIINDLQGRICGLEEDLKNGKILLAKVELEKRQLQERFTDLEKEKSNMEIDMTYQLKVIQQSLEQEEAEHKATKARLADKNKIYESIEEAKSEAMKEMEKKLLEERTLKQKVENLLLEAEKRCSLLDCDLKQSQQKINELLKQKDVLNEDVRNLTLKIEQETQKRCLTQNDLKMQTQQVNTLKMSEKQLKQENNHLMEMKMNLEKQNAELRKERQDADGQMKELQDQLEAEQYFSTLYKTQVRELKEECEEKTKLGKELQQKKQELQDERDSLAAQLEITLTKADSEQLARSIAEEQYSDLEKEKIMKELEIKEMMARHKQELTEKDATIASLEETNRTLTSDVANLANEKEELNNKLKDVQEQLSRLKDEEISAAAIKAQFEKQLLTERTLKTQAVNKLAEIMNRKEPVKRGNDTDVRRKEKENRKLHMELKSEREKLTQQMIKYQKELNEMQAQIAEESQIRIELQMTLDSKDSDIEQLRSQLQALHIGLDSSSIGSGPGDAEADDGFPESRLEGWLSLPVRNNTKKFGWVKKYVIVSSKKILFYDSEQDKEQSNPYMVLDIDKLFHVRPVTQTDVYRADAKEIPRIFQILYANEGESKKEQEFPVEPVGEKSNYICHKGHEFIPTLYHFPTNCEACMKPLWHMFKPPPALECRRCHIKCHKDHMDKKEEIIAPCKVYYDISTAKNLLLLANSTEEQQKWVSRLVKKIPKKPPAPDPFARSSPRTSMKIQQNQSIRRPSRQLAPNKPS", "assay": "inhibitors of human ROCK2 kinase, primary screen, biochemical, high-throughput, luminescence (AID 604);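 further: plate controls were DMSO wells for no effect and Y-27632 control wells after no-enzyme background subtraction for full effect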", "details": "purified ROCK2, Kinase-Glo ATP depletion luminescence; at 6 µM; hits give high values", "values": [{"smiles": "Brc1cnc(N2CCCC2)nc1N1CCCCC1", "inhibition": "2% (inactive)"}, {"smiles": "O=C(CC1N=C2c3ccccc3N=C(SCc3ccccc3Cl)N2C1=O)NCc1ccco1", "note": "(stereo not given)", "inhibition": "2.8% (inactive)"}, {"smiles": "CCCC(=O)N1CCc2[nH]c3ccccc3c2C1", "inhibition": "14.9% (inactive)"}, {"smiles": "Cc1ccc(N2CCN(S(=O)(=O)N(C)C)CC2)cc1Cl", "inhibition": "8.1% (inactive)"}, {"smiles": "CC(C(=O)N1CCOCC1)N1c2cccc3cccc(c23)S1(=O)=O", "note": "(stereo not given)", "inhibition": "11.3% (inactive)"}, {"smiles": "COC(=O)C(C)n1cnc2c(nnn2-c2cccc(Cl)c2)c1=O", "note": "(stereo not given)", "inhibition": "7.7% (inactive)"}, {"smiles": "C[C@H](NC(=O)NCCc1ccccc1)C(=O)O", "inhibition": "4.7% (inactive)"}, {"smiles": "CC(=O)c1ccc(NC(=O)N[C@@H](Cc2ccccc2)C(=O)O)cc1", "inhibition": "-0.8% (inactive)"}, {"smiles": "CCOc1ncccc1C(=O)OCc1cn2cc(Cl)ccc2n1", "inhibition": "12.7% (inactive)"}, {"smiles": "Cc1nn(Cc2ccc(Cl)c(Cl)c2)c(C)c1NC(=O)c1cc(C2CC2)on1", "inhibition": "-8.2% (inactive)"}, {"smiles": "O=C(CN(Cc1ccccc1)C(=O)c1ccc2c(c1)OCCO2)NCc1ccc2c(c1)OCO2", "inhibition": "5.9% (inactive)"}, {"smiles": "CN1C(=O)CC(N2CCN(c3ccccn3)CC2)C1=O", "note": "(stereo not given)", "inhibition": "0.7% (inactive)"}, {"smiles": "CC(=C1C(=O)c2ccccc2C1=O)N1CCN(c2ccccn2)CC1", "inhibition": "7.8% (inactive)"}, {"smiles": "CCN(CC(=O)NCc1cccs1)c1nnnn1-c1ccccc1", "inhibition": "-4.6% (inactive)"}, {"smiles": "Fc1cnc(N2CCOCC2)nc1NCc1ccccc1", "inhibition": "-0.4% (inactive)"}, {"smiles": "O=C1CC(c2ccccc2)CC(O)=C1C=NCCN1CCOCC1", "note": "(stereo not given)", "inhibition": "3.3% (inactive)"}, {"smiles": "COc1ccc(N2C(=O)CC(N3CCC(C(N)=O)CC3)C2=O)cc1", "note": "(stereo not given)", "inhibition": "-1.8% (inactive)"}, {"smiles": "CC1CCC(NS(=O)(=O)c2ccc3c(c2)n(C)c(=O)c(=O)n3C)CC1", "note": "(stereo not given)", "inhibition": "3.2% (inactive)"}, {"smiles": "Cc1cc(N=CC2=C(O)CCCC2=O)no1", "inhibition": "4.3% (inactive)"}, {"smiles": "O=c1[nH]c(=O)n(Cc2ccco2)c2c1C(C(F)(F)F)(C(F)(F)F)N=C(c1ccco1)N2", "inhibition": "5% (inactive)"}, {"smiles": "NC(=O)Cn1c(=O)oc2ccccc21", "inhibition": "-2% (inactive)"}, {"smiles": "Cc1ccccc1CSCC(=O)NC(=O)NC(C)(C)C", "inhibition": "4.6% (inactive)"}, {"smiles": "CCOC(=O)NC(C(F)(F)F)(C(F)(F)F)P(=O)(c1ccccc1)c1ccccc1", "inhibition": "3.9% (inactive)"}, {"smiles": "O=C(c1ccco1)N1CCN(C(=O)c2ccc(COc3ccc(F)cc3)o2)CC1", "inhibition": "-1.9% (inactive)"}, {"smiles": "CCOC(=O)N1CCC(NC(=O)Cn2cc3c(n2)CCCCC3)CC1", "inhibition": "9% (inactive)"}, {"smiles": "Nn1c(SCC(=O)NC(=O)NC2CCCC2)nnc1-c1ccccc1F", "inhibition": "12.5% (inactive)"}, {"smiles": "Cc1noc(COc2ccccc2OCC(O)CNC(C)(C)C)n1", "note": "(stereo not given)", "inhibition": "1.2% (inactive)"}, {"smiles": "CCN1CCN(Cc2nc3c(c(=O)n(C)c(=O)n3C)n2CC(=O)c2ccccc2)CC1", "inhibition": "-1.1% (inactive)"}, {"smiles": "CCc1c(C)nc(N2CCN(Cc3ccccc3)CC2)[nH]c1=O", "inhibition": "-0.6% (inactive)"}, {"smiles": "COc1ccc(N2C(=O)C3CCCN3C2c2cccs2)cc1", "note": "(stereo not given)", "inhibition": "-2.8% (inactive)"}, {"smiles": "CCN(CC)CCN1C(=O)C(=O)/C(=C(/O)c2ccc(OC)c(OC)c2)C1c1ccccn1", "note": "(stereo not given)", "inhibition": "1.6% (inactive)"}, {"smiles": "CN1CCN(CC(O)COCc2ccc3c(c2)OCO3)CC1", "note": "(stereo not given)", "inhibition": "5.7% (inactive)"}, {"smiles": "CCOC(=O)C1=C(C)NC(C)=C(C(=O)OCC)C1c1ccccn1", "inhibition": "-6.7% (inactive)"}, {"smiles": "CC(C)NS(=O)(=O)c1ccc(CCC(=O)N2CCOCC2)cc1", "inhibition": "1.3% (inactive)"}, {"smiles": "CCOC(=O)Cc1csc(NC(=O)CN(C)S(=O)(=O)c2ccc3c(c2)CCC(=O)N3)n1", "inhibition": "2.4% (inactive)"}, {"smiles": "Cc1ccc(S(=O)(=O)N2CCCC2C(=O)NCc2ccco2)cc1", "note": "(stereo not given)", "inhibition": "-1.2% (inactive)"}, {"smiles": "NC(=O)C1CCN(C2OC(=O)c3ccccc32)CC1", "note": "(stereo not given)", "inhibition": "7.4% (inactive)"}, {"smiles": "Cc1ccc(O)c(NC(=O)COc2cc(C)ccc2C)c1", "inhibition": "3.2% (inactive)"}, {"smiles": "COc1ccccc1NC1=NC2(CCCC2)N=C(N)N1", "inhibition": "-2% (inactive)"}, {"smiles": "COc1cc(NS(=O)(=O)c2ccccc2)ccc1-n1nc(C)cc1C", "inhibition": "10.8% (inactive)"}, {"smiles": "CC1(C)C2CCC1(C)C(OC(=O)CCn1ccnc1)C2", "note": "(stereo not given)", "inhibition": "6.6% (inactive)"}, {"smiles": "O=C(Nc1nc(-c2ccncc2)cs1)C1COc2ccccc2O1", "note": "(stereo not given)", "inhibition": "114% (active)"}, {"smiles": "CC(=O)Nc1nonc1-c1nc2ccccc2n1Cc1ccccn1", "inhibition": "2.3% (inactive)"}, {"smiles": "O=C(CSc1nnc(-c2cccnc2)n1Cc1ccco1)c1ccc(Cl)cc1", "inhibition": "2.8% (inactive)"}, {"smiles": "COc1ccc(CCNC(=O)CCCCn2c(=O)[nH]c3ccccc3c2=O)cc1OC", "inhibition": "4.9% (inactive)"}, {"smiles": "O=C(Nc1nc(-c2ccc3c(c2)OCO3)cs1)c1ccncc1", "inhibition": "-1.2% (inactive)"}, {"smiles": "Cc1nonc1OCCn1nnnc1N", "inhibition": "4% (inactive)"}, {"smiles": "O=C(CSc1ncccn1)NCCc1ccccc1", "inhibition": "6.2% (inactive)"}, {"smiles": "CSc1ccc(S(=O)(=O)NCc2ccc(Cl)cc2)cc1", "inhibition": "5.4% (inactive)"}, {"smiles": "Cc1nn(-c2ccccc2)c(C)c1C(=O)OCC(=O)NC(=O)NC1CCCCC1", "inhibition": "1.4% (inactive)"}, {"smiles": "O=C(c1ccco1)N1CCN(C(=O)C2CC(c3ccc(F)cc3)=NO2)CC1", "note": "(stereo not given)", "inhibition": "1.1% (inactive)"}, {"smiles": "COc1cc2c(cc1NC(=O)CN1CCN(S(=O)(=O)c3ccc(F)cc3)CC1)oc1ccccc12", "inhibition": "3.5% (inactive)"}, {"smiles": "C=CCn1c(=S)[nH]c2nc3c(cc2c1=O)COC(C)(C)C3", "inhibition": "8% (inactive)"}, {"smiles": "CCC(Sc1nncn1C)C(=O)Nc1nnc(-c2ccc(Cl)cc2)s1", "note": "(stereo not given)", "inhibition": "3.6% (inactive)"}, {"smiles": "Cc1ccc2[nH]c(=O)c(COC(=O)c3ccccn3)cc2c1", "inhibition": "6.5% (inactive)"}, {"smiles": "CCCCCCn1c(SCC(=O)c2ccccc2)nc2c1c(=O)[nH]c(=O)n2C", "inhibition": "6.3% (inactive)"}, {"smiles": "Cc1ccc(N(CC(O)CN2CCCC2)S(=O)(=O)c2ccccc2)cc1", "note": "(stereo not given)", "inhibition": "1.4% (inactive)"}, {"smiles": "O=C(/C(=N\\O)n1cncn1)c1ccc(Br)cc1Br", "inhibition": "-2.8% (inactive)"}, {"smiles": "CCCCCC(=O)Nc1ccc2oc(-c3ccncc3)nc2c1", "inhibition": "22.3% (active)"}, {"smiles": "CC(C)Cc1ccc(S(=O)(=O)N2CCN(C(=O)c3ccco3)CC2)cc1", "inhibition": "8% (inactive)"}, {"smiles": "Cc1c(NC(=O)C(C)OC(=O)c2cc3c4ccccc4n(C)c3s2)c(=O)n(-c2ccccc2)n1C", "note": "(stereo not given)", "inhibition": "5.5% (inactive)"}, {"smiles": "O=C(NCc1ccco1)C1CCCN(S(=O)(=O)c2cnc[nH]2)C1", "note": "(stereo not given)", "inhibition": "3.2% (inactive)"}, {"smiles": "COc1ccc(OC)c(NC(=O)CN2CCN(C(=O)c3ccco3)CC2)c1", "inhibition": "0.1% (inactive)"}, {"smiles": "O=[n+]1c2c(n([O-])c3cc(Br)ccc31)CCC2", "inhibition": "-5% (inactive)"}, {"smiles": "CCn1nc(NC(=O)c2ccco2)c2cc3ccc(C)cc3nc21", "inhibition": "-4.9% (inactive)"}, {"smiles": "O=C1c2oc3ccccc3c(=O)c2C(c2cccc(O)c2)N1c1ccccn1", "note": "(stereo not given)", "inhibition": "1% (inactive)"}, {"smiles": "CCCCCCn1c(CN2CCCCC2)nc2c1c(=O)n(C)c(=O)n2C", "inhibition": "-1.3% (inactive)"}, {"smiles": "COc1cc(N=Cc2c(O)[nH]c3ccccc23)cc(OC)c1OC", "inhibition": "58.4% (active)"}, {"smiles": "O=C(c1ccco1)N1CCN(C(=O)C2c3ccccc3Oc3ccccc32)CC1", "inhibition": "-3.5% (inactive)"}, {"smiles": "Cc1oc(CC(C)C)c(CN2CCCC2)c1C(=O)O", "inhibition": "0.9% (inactive)"}, {"smiles": "Cc1ccccc1-c1nc(CS(=O)(=O)CC(=O)N2CCc3ccccc3C2)c(C)o1", "inhibition": "-0.8% (inactive)"}, {"smiles": "COc1ccc(OC)c(N=Cc2c(O)[nH]c3ccccc23)c1", "inhibition": "12.3% (inactive)"}, {"smiles": "COc1cccc(N(CC(=O)Nc2cccc(F)c2)S(C)(=O)=O)c1", "inhibition": "-1.3% (inactive)"}, {"smiles": "CCc1nnc(NC(=O)CCC(=O)O)s1", "inhibition": "-4.5% (inactive)"}, {"smiles": "COc1ccc(Cc2nnc(NS(=O)(=O)Cc3ccccc3)s2)cc1", "inhibition": "-0.2% (inactive)"}, {"smiles": "CCOC(=O)c1csc(NC(=O)c2ccc(S(=O)(=O)N3CCCC3)cc2)n1", "inhibition": "-1.1% (inactive)"}, {"smiles": "N#CCCN1CCN(S(=O)(=O)c2ccc(S(=O)(=O)NC3CC3)cc2)CC1", "inhibition": "1.7% (inactive)"}, {"smiles": "Cc1c(C(=O)N2CC(C)OC(C)C2)sc2nc(-c3ccccc3)cn12", "note": "(stereo not given)", "inhibition": "8.6% (inactive)"}, {"smiles": "CCOC(=O)CSc1nnc(-c2cccc(Br)c2)o1", "inhibition": "2.1% (inactive)"}, {"smiles": "CN(C)/C=C1\\C=C(c2ccccc2)OC1=O", "inhibition": "0.1% (inactive)"}, {"smiles": "Cn1c(=O)c2c(n(Cc3ccccc3)c1=O)NC(=O)C2CC(=O)N1CCc2ccccc2C1", "note": "(stereo not given)", "inhibition": "6.4% (inactive)"}, {"smiles": "CCCCN(C)C(=O)c1ccc2c(c1)N(CC)C(=O)c1ccccc1S2(=O)=O", "inhibition": "-4.8% (inactive)"}, {"smiles": "O=C(Nc1ccccc1F)c1cc(S(=O)(=O)N2CCCCC2)cs1", "inhibition": "9.5% (inactive)"}, {"smiles": "CCCC(=O)Nc1ccc(Cl)c(NC(=O)c2ccc(Br)o2)c1", "inhibition": "-0.6% (inactive)"}, {"smiles": "CC(C)OC(=O)C(C#N)c1nc2ccccc2nc1N1CCN(Cc2ccc3c(c2)OCO3)CC1", "note": "(stereo not given)", "inhibition": "3.1% (inactive)"}, {"smiles": "CN1C(=O)c2ccc(NC(=O)c3c(F)c(F)c(F)c(F)c3F)cc2C1=O", "inhibition": "9.3% (inactive)"}, {"smiles": "Cc1ccsc1-c1nc(CSCC(=O)NCCN2CCCC2)c(C)o1", "inhibition": "-0.8% (inactive)"}, {"smiles": "O=CN1CCN(C2CC(=O)N(c3ccc4c(c3)OCO4)C2=O)CC1", "note": "(stereo not given)", "inhibition": "7% (inactive)"}, {"smiles": "O=C(c1cccs1)N(C(=O)c1cccs1)c1ccccn1", "inhibition": "3.6% (inactive)"}, {"smiles": "CCn1c(CSc2ncccn2)nnc1SCC(=O)N1c2ccccc2CC1C", "note": "(stereo not given)", "inhibition": "1.2% (inactive)"}, {"smiles": "COc1ccc(OC)c2sc(NC(=O)C3COc4ccccc4O3)nc12", "note": "(stereo not given)", "inhibition": "-3.1% (inactive)"}, {"smiles": "COc1ccc(C(=O)Nc2c(N)nc(SCC(=O)N3CCC(C)CC3)[nH]c2=O)cc1OC", "inhibition": "1.5% (inactive)"}, {"smiles": "O=C1CCCC2=C1C(c1cccs1)n1nc(SCc3ccccc3)nc1N2", "note": "(stereo not given)", "inhibition": "2% (inactive)"}, {"smiles": "CC1Cc2ccccc2N1C(=O)CSc1nnc(-c2ccc(S(=O)(=O)N3CCCCC3)cc2)o1", "note": "(stereo not given)", "inhibition": "-4.4% (inactive)"}, {"smiles": "Cc1cn(C2C=CC(CO)O2)c(=O)[nH]c1=O", "note": "(stereo not given)", "inhibition": "6.1% (inactive)"}, {"smiles": "CCOC(=O)CC1=CC(=O)Nc2ccccc2N1", "inhibition": "7.2% (inactive)"}, {"smiles": "COc1cccc(-c2nn(C)c3sc(C(=O)N4CCN(c5ccccc5)CC4)cc23)c1", "inhibition": "6.1% (inactive)"}, {"smiles": "CC1=C(C(=O)OCc2ccccc2)C(c2ccco2)n2ncnc2N1", "note": "(stereo not given)", "inhibition": "-9.2% (inactive)"}, {"smiles": "Cc1nnc(NC2=NCCCCC2)o1", "inhibition": "-0.7% (inactive)"}, {"smiles": "O=C(O)CCSc1nnc(-c2ccccc2)n1-c1ccccc1", "inhibition": "2.5% (inactive)"}]}]}
